Measurements taken from PubChem BioAssay.
Values joined by “and” are separate entries in the source; they are usually repeats but may differ in a detail not shown here. Equal entries are not always repeated. Active and inactive are the calls of the source.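 Rule for the calls, unless noted: active = compound raises insulin release from rat beta cells at 5 mM glucose, no numeric limit stated; inactive = the rest.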

Columns and labels:
[1] = stimulators of nuclear beta-catenin in C2C12, primary screen, imaging, WNT3A-conditioned medium, mouse C2C12, NPC library (AID 1117326; in the data active = nuclear beta-catenin stimulation mostly above about 4.2%, no sharp cut-off; inactive = mostly below about 10%; note: reference of the scale not given here); settings: stronger effect = higher value
[2] = stimulators of insulin release from INS-1E, primary screen, cell-based, 5 mM glucose, NPC library (AID 1117329); settings: rat INS-1E insulin secretion, at 10 µM, stronger effect = higher value; note: reference of the scale not given here
[3] = growth inhibition of GSK3B-pretreated HCT116 cells – cell-based, CellTiter-Glo, 0.2 to 20 µM (AID 1117336;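 active = compounds lowering colon cancer cell viability after pretreatment blocking the GSK3B kinase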); settings: HCT116 viability after GSK3B inhibitor, at 20 µM, stronger effect = higher value
[4] = inhibition of endothelial tube formation, primary screen, imaging, VEGF stimulated, CD31 staining, tube area, NPC library (AID 1117340;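 active = compound that reduces growth-factor-driven endothelial tube area in a mixed cell culture, no cutoff stated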); settings: VEGF-stimulated ADSC/ECFC co-culture, at 10 µM, stronger effect = higher value
[5] = glucagon-like peptide 1 release enhancers, primary assay, NCI-H716 cell line, NPC library (AID 1117341;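 active = compound raises GLP1 secretion from the human gut endocrine cells, with no numeric limit stated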; note: reference of the scale not given here); settings: NCI-H716 cells, at 10 µM, stronger effect = higher value
[6] = HCT116 colon cancer cell growth inhibition, primary screen, CellTiter-Glo luminescence, NPC library (AID 1117342;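 active = compounds that lower survival of HCT116 colon cancer cells in the luminescence readout, no numeric limit stated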); settings: at 20 µM (top of the series)
[7] = CellTiter-Glo luminescent readout of SW480 viability loss, NPC library primary (AID 1117343;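 active = compounds that lower viability of the colon cancer cells in the luminescence readout, with no numeric limit stated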); settings: CellTiter-Glo luminescence; at 20 µM (top of the series)
[8] = decreased DLD-1 cellular survival, CellTiter-Glo luminescent readout, NPC compound collection, primary HTS (AID 1117346;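 active = compounds that lower survival of DLD-1 colon cancer cells in the luminescence readout, no cutoff given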); settings: DLD-1 viability, CellTiter-Glo luminescence; at 20 µM (top of the series)
[9] = survival rescue of mitochondrial mutant cells in low glucose, primary screen, MELAS cybrids, Rieske KO mouse fibroblasts, CellTiter-Glo (AID 1508586;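 active = mean z-score across replicates of 1.96 or higher in either the MELAS or the Rieske mutant cell line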;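 note: z relative to plate mean and SD of compound and empty wells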)
[10] = hESC survival regulators, cell-based (AID 493140; call rule not given here;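 note: cells exposed to compounds for four days before counting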); settings: human embryonic stem cell survival screen; stronger effect = higher value
[11] = liver-stage malaria parasite growth inhibition, primary screen, cell-based, HepG2, luciferase luminescence, HepG2 viability (AID 624349; in the data active = parasite load remaining mostly below about 12%, no sharp cut-off; inactive = mostly above about 10%;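 note: 100% = mean of DMSO negative control wells on the same plate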); settings: P. berghei liver stage in HepG2, luciferase luminescence, concentration not given here; parasite load remaining: stronger effect = lower value; viability: measured here: HepG2 viability without parasites
[12] = sensitizers of A549 cells to miR-34 induction, primary screen, imaging, A549 dox-inducible miR-34, nuclei and caspase counts (AID 1347080;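 active = compounds whose cell count with miR-34 switched on is under 0.7 times the count with it off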); settings: A549 miR-34 inducible, Hoechst nuclei count, 48 h
[13] = target: NAD(+) hydrolase SARM1 (Homo sapiens) (UniProt Q6SZW1); assay: SARM1 TIR NADase inhibitors, cell lysate, NAD-Glo luminescence (AID 1508614;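 active = compound whose remaining NAD level is above about 45 nM, limit read from the data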;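 note: higher remaining NAD means stronger inhibition of SARM1 NADase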); settings: SAM-TIR HEK293T lysate NADase, at 1 µM, stronger effect = higher value
Sequence of NAD(+) hydrolase SARM1 (Homo sapiens) (Q6SZW1 whole entry, looked up): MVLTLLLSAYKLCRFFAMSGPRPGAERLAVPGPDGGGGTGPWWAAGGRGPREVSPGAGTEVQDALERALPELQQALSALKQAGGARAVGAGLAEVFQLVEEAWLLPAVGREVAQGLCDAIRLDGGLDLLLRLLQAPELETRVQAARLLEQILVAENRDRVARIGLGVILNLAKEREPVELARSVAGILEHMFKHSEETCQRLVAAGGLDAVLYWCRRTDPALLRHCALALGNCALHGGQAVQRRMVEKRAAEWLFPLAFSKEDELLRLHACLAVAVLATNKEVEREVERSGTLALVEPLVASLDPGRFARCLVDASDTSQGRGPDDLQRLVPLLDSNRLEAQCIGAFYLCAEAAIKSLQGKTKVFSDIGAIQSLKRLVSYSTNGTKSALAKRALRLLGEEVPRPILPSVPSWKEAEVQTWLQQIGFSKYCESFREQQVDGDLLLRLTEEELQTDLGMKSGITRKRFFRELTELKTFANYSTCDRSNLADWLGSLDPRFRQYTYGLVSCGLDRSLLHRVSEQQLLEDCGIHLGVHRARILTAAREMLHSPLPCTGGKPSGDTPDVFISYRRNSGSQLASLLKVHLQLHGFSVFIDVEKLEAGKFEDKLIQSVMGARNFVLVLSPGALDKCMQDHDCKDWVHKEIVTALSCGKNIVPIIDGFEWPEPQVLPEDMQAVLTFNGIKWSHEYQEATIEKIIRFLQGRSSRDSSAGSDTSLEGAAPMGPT

[14] = MELAS cybrid survival, CellTiter-Glo 48 h, stronger effect = higher value
[15] = Rieske KO mouse fibroblast survival, CellTiter-Glo 72 h
[16] = measured here: relative caspase fold change +Dox/-Dox
[17] = measured here: total cells with miR-34 induction, stronger effect = lower value
[18] = measured here: total cells without miR-34 induction
[19] = stronger effect = lower value, cell number ratio, induced over uninduced

Structure (SMILES)	nuclear beta-catenin stimulation ([1]; at 10 µM)	nuclear beta-catenin stimulation ([1]; stimulation, at 2 µM)	insulin secretion stimulation [2]	viability decrease [3]	tube area decrease [4]	GLP1 secretion stimulation [5]	inhibition of viability [6]	viability decrease (inhibition) [7]	viability decrease (inhibition) [8]	z-score [9, 14]	z-score [9, 15]	survival [10]	parasite load remaining [11]	viability [11]	fold change ([12]; stronger effect = lower value)	fold change [12, 16]	cell count [12, 17]	cell count [12, 18]	fold change [12, 19]	remaining NAD [13]
C=C1CC[C@@]2(O)[C@H]3Cc4ccc(O)c5c4[C@@]2(CCN3CC2CC2)[C@H]1O5	0.5% (inactive)	2.1%	1.2% (inactive)	-11.9% (inactive)	5.1% (inactive)	2.6% (inactive)	20.1% (inactive)	7.8% (inactive)	6.2% (inactive)	0.147 (inactive)	-0.2									
CC[N+]1(CCOC(=O)C(O)(c2ccccc2)c2ccccc2)CCCCC1	-0.3% (inactive)	0.7%	-0.8% (inactive)		23.5% (inactive)	0.5% (inactive)														
CC1(C)[C@H](C=C(Cl)Cl)[C@@H]1C(=O)OCc1c(F)c(F)cc(F)c1F	-2.8% (inactive)	-1.8%	0.45% (inactive)			-5.4% (inactive)														
O=C(CCCN1CCC(n2c(=O)[nH]c3ccccc32)CC1)c1ccc(F)cc1	4.7% (inactive)	3%	0.7% (inactive)	-40.8% (inactive)	8% (inactive)	2.9% (inactive)	19.9% (inactive)	29.4% (inactive)	2.6% (inactive)	0.0917 (inactive)	-0.147	11.5 (inactive)	-5.69% (inactive) and 52.9% (inactive)	105% and 74.8%	0.825 (inactive)	1.64	7580	9190		
COc1ccc2c(c1OC)CN1CCc3cc4c(cc3C1C2)OCO4 (stereo not given)	2.2% (inactive)	2.8%	1.5% (inactive)	34.2% (inactive)	1.4% (inactive)	-1% (inactive)	49.3% (inactive)	-5.2% (inactive)	21.3% (inactive)			0.583 (inactive)	82.7% (inactive)	89.1%	0.795 (inactive)	1.12	8510	10700		
COC(=O)[C@@H](N)CCCN/C(N)=N/[N+](=O)[O-]	-0.9% (inactive)	-2.6%	0.95% (inactive)	23.3% (inactive)	-8.8% (inactive)	0.9% (inactive)	1.7% (inactive)	-10.3% (inactive)	-0.3% (inactive)							0.639	5570	5890	0.947 (inactive)	
CCOC(=O)C=C(C)C=CC[C@@H](C)CCCC(C)C	0.8% (inactive)	-0.1%	1.05% (inactive)			-6.5% (inactive)														
CCC(C(N)=O)N1CCCC1=O (stereo not given)	-0.1% (inactive)	-0.2%	1.4% (inactive)	-0.8% (inactive)	-18.3% (inactive)	0.6% (inactive)	-4.9% (inactive)	-0.6% (inactive)	-1.1% (inactive)	2 (active)	0.478				0.925 (inactive) and 0.884 (inactive)	1.53 and 10.7	9780 and 8770	10600 and 9920		
CN(C)CCc1ccc(O)cc1	-0.3% (inactive)	1.5%	-0.4% (inactive)	1.5% (inactive)	4.1% (inactive)	1.1% (inactive)	4.7% (inactive)	1.9% (inactive)	-0.4% (inactive)	-0.277 (inactive)	0.765					0.849	9070	9990	0.908 (inactive)	
C#C[C@]1(O)CC[C@H]2[C@@H]3CCC4=CC(=O)CCC4=C3C=C[C@@]21CC	-0.6% (inactive)	0.3%	0.7% (inactive)	14.5% (inactive)	41.9% (active)	2.8% (inactive)	26.1% (inactive)	16% (inactive)	-9.5% (inactive)	0.0912 (inactive) and 0.694 (inactive)	0.385 and 1.43		55.7% (inactive)	102%	0.886 (inactive)	1.01	9780	11000		
Clc1cccc(N2CCNCC2)c1	1% (inactive)	0.1%	3.9% (inactive)	15% (inactive)	3.3% (inactive)	6.5% (inactive)	10.8% (inactive)	68.5% (active)	26.4% (inactive)											
C[C@@H]1CN(C2CCC(C#N)(c3ccc(F)cc3)CC2)CC[C@]1(C(=O)O)c1ccccc1 (stereo not given in full)	0% (inactive)	0.4%	-1.7% (inactive)	18.6% (inactive)	9.6% (inactive)	1.1% (inactive)	15.3% (inactive)	33.5% (inactive)	30.7% (inactive)	-1.75 (inactive)	-1.19	4.42 (inactive)	126% (inactive)	76.2%	0.976 (inactive)	0.701	9400	9630		
O=[N+]([O-])C(Br)(CO)CO	44.8% (active)	0%	20.2% (active)	-19.2% (inactive)	106% (active)	-0.1% (inactive)	2.9% (inactive)	88.9% (active)	52.2% (active)											51 nM (active)
